The results in this text go back to PubChem BioAssay (Tox21).

A short description of experiment [1]: qHTS assay for small molecule agonists of the p53 signaling pathway (AID 651631; calls by dose curve; also: nearly all actives have a fitted effect of over 15% in size). The essentials: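 p53RE-bla HCT-116 cells; compounds 16 h, 37 °C; LiveBLAzer B/G FRET substrate 2 h RT; fluorescence intensity read-out, qHTS format.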
On the technique in general: In qHTS, concentration-response curves come from the screen itself.

A short description of experiment [2]: qHTS assay for small molecule agonists of the p53 signaling pathway - cell viability (AID 651633; calls by dose curve; also: nearly all actives have a fitted effect of over 30% in size; also: potency is read from the fitted curve at half-maximal effect;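 as to activity change, negative = cytotoxicity: p53RE-bla HCT reporter cells with a stable beta-lactamase p53 reporter; series mostly up to about 83 µM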). The essentials: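 p53RE-bla cells, seeded at 4,000 per well and rested 5 h at 37 C/5% CO2, received compounds in DMSO for 16 h at 37 C. CellTiter-Glo was then added, and luminescence was read after 30 min at room temperature to gauge cytotoxicity.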
A short description of experiment [3]: qHTS assay for small molecules that induce genotoxicity in human embryonic kidney cells expressing luciferase-tagged ATAD5 - cell viability (AID 651634; calls by dose curve; also: nearly all actives have a fitted effect of over 25% in size; also: potency is read from the fitted curve at half-maximal effect). Put shortly: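 Cytotoxicity counter-readout: after 15.5 hr compound treatment at 37C, live-cell protease activity in ATAD5-luciferase HEK293T cells measured by CellTiter-Fluor fluorescence, 30 min development at 37C.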

Experiment [4] can be described thus: qHTS assay to test for compound auto fluorescence at 590 nm (red) in HepG2 cells (AID 720674). Put shortly: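 Intrinsic compound fluorescence in the red window (Ex/Em 540/590 nm) is measured in attached HepG2 cells exposed for 1 hr, DMSO vehicle as baseline, benchmarked to Rose Bengal sodium.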
The nature of experiment [5]: qHTS assay to test for compound auto fluorescence at 535 nm (green) in HepG2 cells (AID 720675).
The nature of experiment [6]: qHTS assay to test for compound auto fluorescence at 460 nm (blue) in HEK293 cells (AID 720678). Also: potency is read from the fitted curve at half-maximal effect. Put shortly:
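Cells were seeded and left to adhere for 4-5 hr at 37C. Compounds were then pin-transferred. After an overnight incubation at 37C under 5% CO2, intrinsic fluorescence at 405/460 nm was measured and referenced to triamterene.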

Experiment [7] is described as follows: qHTS assay to test for compound auto fluorescence at 590 nm (red) in HEK293 cells (AID 720679). The essentials: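 Each well held 2,000 HEK293 cells in medium containing 10% dialyzed FBS. Following 4-5 hr attachment at 37C, 23 nL test compound or DMSO was added; plates sat overnight, and red fluorescence (540/590nm) was recorded.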
Experiment [8] in a line: qHTS assay for small molecule disruptors of the mitochondrial membrane potential - cell viability (AID 720634; calls by dose curve;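 also: human HepG2 liver cancer cells; series mostly up to about 83 µM; nearly all actives have a fitted effect of over 20% in size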). Put shortly:
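Cytotoxicity was quantified from ATP content by CellTiter-Glo luminescence in the same wells as the MMP dye read-out. HepG2 (2,000 cells/well) were plated overnight and exposed to compounds for 1 hr at 37 C.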

Experiment [9] is described as follows: qHTS assay for small molecules that induce genotoxicity in human embryonic kidney cells expressing luciferase-tagged ATAD5 (AID 651632). Also: nearly all actives have a fitted effect of over 15% in size. Also: potency is read from the fitted curve at half-maximal effect. Put shortly: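 A rise in luciferase signal from ATAD5-tagged HEK293T cells marks genetic stress. Cells were exposed to compounds for 16 hr at 37C, 5% CO2, then luciferase was quantified after a 30 min room-temperature incubation with Amplite.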

Experiment [10] in a line: qHTS assay for small molecule disruptors of the mitochondrial membrane potential (AID 720635). Also: potency is read from the fitted curve at half-maximal effect. The essentials: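 HepG2 cells (2,000/well) attached overnight at 37C, then took compound for 1 hr at 37C, 5% CO2. Mito-MPS dye was added for 30 min; fluorescence was read at 490/535 nm (monomers) and 540/590 nm (aggregates).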

Several values for one entry are separate records, joined by “and”; a condition that tells them apart may be missing. Identical values can stand only once. Values without a mark were called inactive. Records with an inconclusive call do not appear. A structure can be active in one record and inactive in another. Activity calls are given as the source filed them. Unless noted, calls follow the shape of the dose curve; as a rule, active = well fitted curve in the direction sought with a large enough effect in the repeat runs; inconclusive = weak or mixed curves; inactive = no such curve, though single readings can be large; an effect the other way counts as inactive or inconclusive.
% is scaled to controls: 0 for no effect and ±100 for the full control effect; tags tell the direction and shape of the fitted curve or compound fluorescence and quenching.

As to `OCCCO`, the Potency entry in [1], in [2], in experiment [3] and in experiment [6] was “inactive” throughout. In addition, the molecule was classed as inactive in experiment [4], in experiment [5] and in experiment [7].

As for `Nc1ccc(-c2ccc(F)cc2)cc1`, the Potency result in experiment [1], in [2], in [3], in experiment [8] and in experiment [6] was “inactive” throughout. Also, the molecule was classed as inactive in experiment [4], in experiment [5] and in experiment [7].

As to `Cc1cc(SC2=C(O)C[C@@](CCc3ccc(N)cc3)(C(C)C)OC2=O)c(C(C)(C)C)cc1CO`, the Potency entry in experiment [1], in experiment [9], in experiment [2], in experiment [8] and in [6] was “inactive” throughout. The molecule was called inactive in experiment [4], in experiment [5] and in [7].

As to `CC1(C)C(=O)NC(=O)N1CO`, the Potency result in [1], in experiment [2], in [3], in experiment [8], in experiment [10] and in experiment [6] was “inactive” in each case. For the same molecule, the molecule was called inactive in experiment [4], in experiment [5] and in experiment [7].

`OCC(O)c1ccccc1` (centres undefined): the Potency result in [1], in [2], in experiment [3], in experiment [8] and in experiment [6] was “inactive” in each case. For the same molecule, the molecule was called inactive in [4], in [5] and in experiment [7].

Consider `C/C=C1\[C@H]2C=C(C)C[C@]1(N)c1ccc(=O)[nH]c1C2`, for which the Potency entry in [1], in experiment [2], in experiment [8] and in [6] was “inactive” throughout. The result in experiment [4], in experiment [5] and in experiment [7] was inactive.

Regarding `CC(=O)Nc1cccc(N)c1`, the Potency entry in experiment [1], in [9], in experiment [2], in experiment [8] and in [6] was “inactive” throughout. In addition, the result in experiment [4], in [5] and in experiment [7] was inactive.

`CC1=CC(=C(c2ccc(N)cc2)c2ccc(N)cc2)C=CC1=N`: the Potency result in experiment [9], in experiment [2] and in experiment [6] was “inactive” each time. In addition, the Potency was 11.9 µM (active) in experiment [3]; 221 nM (active) and 55 nM (active) in experiment [10]. Moreover, the activity, negative = cytotoxicity in experiment [3] is -19.8% [at 8.08 µM]. The activity change, negative = cytotoxicity in experiment [8] is -6.69% [at 8.08 µM]. For the same molecule, the result in experiment [5] and in experiment [7] was inactive.

`CCOc1cc(OCC)c(C(C)=O)cc1OCC`: the Potency result in [1], in [9], in experiment [2], in [8] and in experiment [6] was “inactive” throughout. Moreover, the result in experiment [4], in experiment [5] and in experiment [7] was inactive.

Consider `CCCCCCCCS`, for which the Potency result in experiment [1], in experiment [2], in experiment [3], in experiment [8], in experiment [10] and in [6] was “inactive” each time. The molecule was called inactive in [4], in [5] and in [7].

`CCCCCCCCCCCC(=O)OCC`: the Potency result in [9], in [2], in experiment [3], in [8], in experiment [10] and in [6] was “inactive” in each case. Besides, the molecule was classed as inactive in [5] and in [7].

`CC[C@H](NC(C)C)[C@H](O)c1ccc(O)c2[nH]c(=O)ccc12`: the Potency result in experiment [9], in [2], in [3], in experiment [8] and in experiment [10] was “inactive” in each case. The molecule was classed as inactive in experiment [4], in experiment [5] and in experiment [7]. Also, in experiment [6], the Potency is 11.2 µM [fluorescent] (active).

For the molecule `CC(C)CC(C)(C)C`, the Potency entry in experiment [9], in experiment [2], in experiment [3], in experiment [8], in [10] and in experiment [6] was “inactive” throughout. The result in experiment [5] and in experiment [7] was inactive.

For `CCC(C)C1N=C(C)C(C)S1` (centres undefined), the Potency result in experiment [9], in [2], in experiment [3], in experiment [8], in experiment [10] and in experiment [6] was “inactive” throughout. In addition, the molecule was classed as inactive in experiment [4], in experiment [5] and in experiment [7].

Consider `CC(C)C[C@H](NC(=O)[C@H](Cc1ccccc1)NC(=O)c1cnccn1)B(O)O`, for which the Potency in experiment [9] is 21.1 nM (active) and 18.8 nM (active); in experiment [2] it was 376 nM (active) and 211 nM (active); in [3], 376 nM (active) and 94.4 nM (active). Besides, the Potency entry in [8], in experiment [10] and in experiment [6] was “inactive” each time. Besides, the result in experiment [4], in experiment [5] and in experiment [7] was inactive.

For the molecule `FC(F)(Cl)C(F)(Cl)Cl`, the Potency result in experiment [9], in [2], in experiment [3], in experiment [8], in [10] and in experiment [6] was “inactive” each time. The molecule was classed as inactive in [4], in experiment [5] and in [7].

Take `CCCc1ccc(OC)cc1`: the Potency entry in experiment [9], in [2], in experiment [3], in experiment [8], in [10] and in [6] was “inactive” in each case. Also, the result in experiment [4], in experiment [5] and in experiment [7] was inactive.

Take `Nc1cccc2c(=O)[nH][nH]c(=O)c12`: the Potency entry in experiment [9], in [2], in experiment [3], in experiment [8], in [10] and in experiment [6] was “inactive” each time. Besides, the molecule was classed as inactive in [4], in [5] and in experiment [7].

As to `C[C@@H](O)[C@H]1C(=O)N2C(C(=O)O)=C(S[C@@H]3CN[C@H](CNS(N)(=O)=O)C3)[C@H](C)[C@H]12`, the Potency result in experiment [9], in experiment [2], in [3], in experiment [8], in [10] and in experiment [6] was “inactive” in each case. In addition, the outcome in [5] and in experiment [7] was inactive.
